These results are taken from PubChem BioAssay AID1986 (Sanford-Burnham Center for Chemical Genomics, 2009).

Among all 290,000 compounds or so, about 890 (0.31%) were called active. No stated cut-off is given here; in the data, active means inhibition mostly above about 52% (no sharp cut-off); inactive means mostly below about 76%. The sample as a whole holds a higher share of actives than the screen did.

This assay can be described thus: cell-free HIV fusion peptide-binding blockers – biochemical, uHTS, fluorescence dequenching, primary screen (AID 1986). Conditions: 30 min, stronger effect = higher value.
Setting [1] is: measured here: repeat confirmation average inhibition, at 18.6 µM.

The inhibition is the change of the read-out against control, counted positive when it falls. As to `CCN1CCN(Cc2c(O)ccc3c2O/C(=C\C=C\c2ccccc2OC)C3=O)CC1`, the inhibition (at 20 µM) was 149% (inactive).

With `N#C/C(=C/c1ccc(-c2ccc(S(N)(=O)=O)cc2)o1)c1nc2ccccc2s1`, the inhibition (at 20 µM) is 149% (inactive).

For `Cc1ccc(Nc2c(-c3ccccn3)nc3cc(C)ccn23)cc1`, the inhibition (at 20 µM) is 0.3% (inactive).

With `Nc1ccc(Cc2ccc(N)c(O)c2)cc1O`, the inhibition (at 20 µM) is 52.4% (active).

Take `COc1ccccc1NC(=O)c1ccc(-c2nn(C)c(=O)c3ccccc23)cc1`: the inhibition (at 20 µM) was 0.7% (inactive).

As to `Cc1nc(Oc2cccc(Cl)c2)c2oc3ccccc3c2n1`, where the note is “at 20 µM”, the inhibition was -0.8% (inactive).

Regarding `CCOc1cc2c(cc1/C=C/c1noc(C)c1[N+](=O)[O-])OC(C)C2` (stereo not drawn), the inhibition by setting is: (at 20 µM) 97.9% (active); under setting [1], 62.4%.

Regarding `Cc1ccc(-c2c(C(=O)Nc3ccccc3C)c(C)[nH]c(=S)c2C#N)o1`, the inhibition (at 20 µM) is 33.1% (inactive).

Turning to `CCN(CC)c1ccc(/C=C(\C#N)c2nc(-c3cccs3)c(NC(C)=O)s2)cc1`, the inhibition (at 20 µM) is 122% (active).

In the case of `CC(C)Cn1c(N)c(C(=O)COC(=O)c2ccncc2)c(=O)n(C)c1=O`, the inhibition (at 20 µM) was 0.1% (inactive).

On to `COc1ccccc1N1CCN(C(=O)CCc2ccc(S(=O)(=O)NCC(C)C)cc2)CC1`, for which the inhibition (at 20 µM) was 0.1% (inactive).

With `c1ccc2c(c1)nc(CN1CCOCC1)n1c3ccccc3nc21`, the inhibition (at 20 µM) is 2.2% (inactive).

Consider `Cc1ccc(-n2cccc2/C=C2\C(=N)N3N=C(C(C)C)SC3=NC2=O)cc1`, for which the inhibition (at 20 µM) is 49.5% (inactive).

Turning to `c1ccc(-c2csc(-c3ccncc3)n2)cc1`, for the setting “at 20 µM”, the inhibition is 0.1% (inactive).

As for `CS(=O)(=O)C1=NSC2=NC(=O)/C(=C\c3cccn3-c3ccccc3Cl)C(=N)N21`, under “at 20 µM”, the inhibition was 78.5% (active).

In the case of `COCCN(C(=O)C1CCC1)c1nnc(-c2cccnc2)s1`, the inhibition (at 20 µM) was -0.2% (inactive).

For `O=C(Nc1cc(C(=O)N2CCCC2)ccc1N1CCCC1)c1ccccc1F`, for the setting “at 20 µM”, the inhibition was 2.6% (inactive).

Regarding `Cc1cc2nc(-c3ccc(SCc4ccc(C#N)cc4)nc3)[nH]c2cc1C`, the inhibition (at 20 µM) is 8.6% (inactive).

With `O=C(CC1SC(=O)N(Cc2ccccc2Cl)C1=O)Nc1nccs1` (stereo not drawn), the inhibition (at 20 µM) is -0.8% (inactive).

Turning to `O=C(O[C@@H]1OC2COC(=O)c3cc(O)c(O)c(O)c3-c3c(cc(O)c(O)c3O)C(=O)O[C@@H]([C@H]1O)[C@@H]2O)c1cc(O)c(O)c(O)c1`, where the note is “at 20 µM”, the inhibition is 31.6% (inactive).

For `N=c1c(S(=O)(=O)c2ccc(Cl)cc2)cc2c(=O)n3ccccc3nc2n1CCc1ccccc1`, the inhibition reads like this: (at 20 µM) 84.1% (active); under setting [1], 74.9%.

Regarding `CC1=C(C#N)c2nc(N)c(C#N)c(C)c2/C1=C\c1ccc(C)cc1`, under “at 20 µM”, the inhibition is 15.6% (inactive).

In the case of `Cc1nn(C)cc1CNC(=O)c1cccc(F)c1`, where the note is “at 20 µM”, the inhibition was -1.7% (inactive).

As for `CCCCC1=CC2=CC(=O)C(C)(OC(=O)CCc3ccccc3)C(=O)C2=CO1` (stereo not drawn), the inhibition (at 20 µM) is 41.7% (inactive).

For `Cc1cc(C)c2nc(-n3nc(C)cc3N)cc(C)c2c1`, for the setting “at 20 µM”, the inhibition was -0.5% (inactive).

In the case of `CCO/C(C)=C1/SC(=S)NC1=O`, the inhibition (at 20 µM) is -1% (inactive).

Take `CCS(=O)(=O)Nc1cccc(C2=NN(S(C)(=O)=O)C(c3cccs3)C2)c1` (stereo not drawn): the inhibition (at 20 µM) was 0.5% (inactive).

In the case of `Cc1ccc(NC(=O)CN2C(=O)S/C(=C\c3ccc(-c4cccc(C(=O)O)c4C)o3)C2=O)cc1C`, the inhibition was 68.7% (inactive) (at 20 µM) and 6.8% under setting [1].

Take `O=C1N=C(N2CCN(c3ccccc3)CC2)S/C1=C/c1ccco1`: the inhibition (at 20 µM) is -1.8% (inactive).

In the case of `CCc1nnc(NS(=O)(=O)c2ccc(NC(=S)NC(=O)/C=C/c3ccc([N+](=O)[O-])cc3)cc2)s1`, under “at 20 µM”, the inhibition was 25.6% (inactive).

`COc1ccc(C2NC(=O)c3ccccc3O2)cc1` (stereo not drawn): the inhibition (at 20 µM) was -1.3% (inactive).

Regarding `COc1ccc2nc(C)cc(NCc3ccc(F)cc3)c2c1`, the inhibition is 65.2% (active) (at 20 µM) and 53% under setting [1].

Regarding `CCN1CCN(c2c(/C=C3\SC(=S)N(Cc4ccco4)C3=O)c(C)c(C#N)c(=O)n2C)CC1`, the inhibition (at 20 µM) is 89.4% (active) and the inhibition under setting [1] came out at 167%.

Consider `CCOc1ccc(CC(=O)Nc2cc(=O)n(C)c(=O)n2C)cc1`, for which, under “at 20 µM”, the inhibition is 1.4% (inactive).

Turning to `COc1cccc(/C=N\NC(C)=O)c1OC/C=C/c1ccccc1`, the inhibition (at 20 µM) is 0.3% (inactive).

In the case of `COc1ccc(N=C2S/C(=C\c3ccc(N4CCOCC4)o3)C(=O)N2CCc2c[nH]c3ccccc23)cc1`, the inhibition (at 20 µM) was 14.3% (inactive).

Take `Cc1cc2ccccn2c1C(=O)c1ccc(N/N=C/c2ccc(C(=O)O)cc2)c([N+](=O)[O-])c1`: the inhibition (at 20 µM) was 52.9% (active).

On to `O=C1/C(=C\c2ccco2)SC(=S)N1c1ccc(O)cc1`, for which the inhibition runs as follows: (at 20 µM) 57.7% (inactive); under setting [1], -2%.

As to `CCOC(=O)C1Nc2ccc(Br)cc2C2C=CCC12` (stereo not drawn), the inhibition (at 20 µM) is 34.6% (inactive).

Turning to `O=C(NCCCCc1ccccc1)c1cccc([N+](=O)[O-])c1`, the inhibition (at 20 µM) was 0.7% (inactive).

Turning to `COc1ccc(-n2c(C)cc(/C=C3\SC(=S)N(Cc4ccco4)C3=O)c2C)cc1`, the inhibition (at 20 µM) was 38.3% (inactive).

For `COc1cc(/C=C2\C(=O)ON=C2c2ccccc2)cc(Br)c1O`, the inhibition (at 20 µM) was 63.3% (active) and the inhibition under setting [1] was 106%.

In the case of `Cc1ccc(/C(O)=C2/C(=O)C(=O)N(CC(=O)O)C2c2ccc([N+](=O)[O-])cc2)cc1` (stereo not drawn), the inhibition (at 20 µM) was 3.5% (inactive).

As for `N#C/C(=C\c1ccc(-c2ccc([N+](=O)[O-])cc2)o1)C(=O)Nc1nc(-c2cccs2)cs1`, the inhibition (at 20 µM) was -1.7% (inactive).

For the compound `CCOC(=O)C1=C(C)N(CC)C(=S)NC1c1ccccc1OC(F)F` (stereo not drawn), the inhibition (at 20 µM) was -2% (inactive).

In the case of `CCOC(=O)Cn1c(=O)n(Cc2ccc(C)cc2)c(=O)c2cccnc21`, the inhibition (at 20 µM) was 1.3% (inactive).
